{"source": "PubChem BioAssay AID588850", "about": "(Sanford-Burnham Center for Chemical Genomics, 2011)", "note": "The campaign covered roughly 360,000 compounds. About 3,100 (0.86%) were called active.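 The calls were made as follows: active = at least 50% inhibition at 5 µM, scaled per plate between neutral and stimulator controls; inactive = the rest.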 Many of the other results were omitted from the sample, so actives are more common in it than they were."}
{"test": "inhibitors of PAF-induced NF-kB signaling, primary screen, cell-based, GFP fluorescence, uHTS (AID 588850);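 also: PAF is a Pseudomonas aeruginosa culture filtrate used as stimulus; plate controls were PAF-stimulated DMSO wells for no effect and unstimulated DMSO wells for full effect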", "settings": "KKLEB NF-kB-GFP reporter, GFP fluorescence overnight, at 5 µM, active compounds read high"}
{"smiles": "CNCC(O)c1ccc(O)c(O)c1", "note": "(stereo not given)", "inhibition": "12.4% (inactive)"}
{"smiles": "NC(=O)CSc1nnc(-c2cccc(S(=O)(=O)N3CCOCC3)c2)o1", "inhibition": "-5.1% (inactive)"}
{"smiles": "CC(C)OC(=O)c1sc2nc3c(cc2c1N)C(=O)CCC3", "inhibition": "-15% (inactive)"}
{"smiles": "C[C@@H]1Cn2cnc(C(=O)Nc3ccc(CNC(=O)OC(C)(C)C)cc3)c2C(=O)N1", "inhibition": "-14.7% (inactive)"}
{"smiles": "COC(=O)CNC(=O)C(CCSC)NC(C)=O", "note": "(stereo not given)", "inhibition": "-2.1% (inactive)"}
{"smiles": "Clc1ccc(Cn2ncc3c(NCc4cccnc4)ncnc32)cc1", "inhibition": "-7.9% (inactive)"}
{"smiles": "Cc1cccc(C)c1Cn1c(C)c(C(=O)NCc2cccc(Cl)c2)sc1=O", "inhibition": "10.9% (inactive)"}
{"smiles": "Cc1ccc(S(=O)(=O)N2C3C=CC(C3)C2C(=O)O)cc1", "note": "(stereo not given)", "inhibition": "1.4% (inactive)"}
{"smiles": "COc1cc(/C=N/Nc2ccc(C)cc2)cc(Br)c1O", "inhibition": "-27.2% (inactive)"}
{"smiles": "Cc1ccc(NC(=O)NC(=O)CSc2nnc(-c3ccc(OC(F)F)cc3)n2N)c(C)c1", "inhibition": "-26.2% (inactive)"}
{"smiles": "C=CCN(c1ccc(C(N)=O)cc1)S(C)(=O)=O", "inhibition": "-12% (inactive)"}
{"smiles": "COc1cc2c3c(c1)/C(=C1/SC(=S)NC1=O)C(=O)N3C(C)(C)C=C2C", "inhibition": "50.7% (active)"}
{"smiles": "COC(=O)c1cc(C(=O)N(Cc2ccccc2)c2ccccn2)cc([N+](=O)[O-])c1", "inhibition": "5% (inactive)"}
{"smiles": "OCCNCCOc1ccc(Cl)c(Cl)c1", "inhibition": "-8.5% (inactive)"}
{"smiles": "Cc1ccc([C@H]2C[C@H](O)[C@@H](n3cc(COC(=O)c4ccccc4)nn3)CN2C(=O)C2CCCCC2)cc1", "inhibition": "1.3% (inactive)"}
{"smiles": "CC(=O)c1ccc(-c2cnc3c(NC=O)cc(-c4cccc(NS(C)(=O)=O)c4)cn23)cc1", "inhibition": "74.7% (active)"}
{"smiles": "Cc1ccc(CC(=O)Nc2ccc(OC(F)F)c(Cl)c2)cc1C", "inhibition": "2.1% (inactive)"}
{"smiles": "Cc1ccccc1-c1ccc2c(c1)O[C@@H](CN(C)Cc1ccc(C(=O)O)cc1)[C@@H](C)CN([C@H](C)CO)S2(=O)=O", "inhibition": "44.9% (inactive)"}
{"smiles": "COC(=O)c1ccc(NC(=O)c2ccccc2NS(=O)(=O)c2ccccc2)cc1", "inhibition": "59.8% (active)"}
{"smiles": "Cc1[nH]c(=O)c(C(=O)/C=C/c2ccccc2)c2c1CCCC2", "inhibition": "51.1% (active)"}
{"smiles": "CC(C)Cc1nn2c(=O)cc(O)nc2s1", "inhibition": "-9.2% (inactive)"}
{"smiles": "O=S1(=O)CC(N2CCC(Cc3ccccc3)CC2)CN1Cc1ccccc1", "note": "(stereo not given)", "inhibition": "-8.1% (inactive)"}
{"smiles": "Cc1ccc(-n2cc(CN(C)Cc3nccn3C)c(-c3cccc(C)c3)n2)cc1", "inhibition": "28.4% (inactive)"}
{"smiles": "O=C1CCC(C(=O)N2CCN(c3ccccc3Cl)CC2)CN1CC1CCCCC1", "note": "(stereo not given)", "inhibition": "25% (inactive)"}
{"smiles": "CC(=O)c1c(OCC(=O)N(C)C2CCCCC2)ccc2c(C)cc(=O)oc12", "inhibition": "-24.1% (inactive)"}
